Source: PubChem (Broad Institute)
A selection: hits, their analogues and other compounds. The true share with any hit is near 3.1%.
dFosB act-1: mouse delta FosB homodimer activation; hit rate 0.99% among 340,000; activation, % at 25 µM; purified delta FosB, TAMRA-CDK5 oligo fluorescence polarization; percent of positive-control signal above neutral wells; AID 493131; P13346;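 active means mean activation above about 17%, with every replicate also reaching it, limit read from the data, passing the limit was not always enough; inconclusive means only one of the two conditions met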
INS-1E GSIS act: GLuc luminescence reporter in INS-1E cells, primary screen for activators of glucose-dependent secretion of insulin; INS-1E GLuc reporter insulin secretion, 2-3 h; activation, % at 16.6 µM; hit rate 0.61% among 370,000;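 active means lowest replicate activation of at least 40%, so every replicate reaches that level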;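 further: 0% = median of neutral control wells and 100% = median of IBMX positive control wells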
MLL AF4-AF9 inh: blocks AF4 peptide binding to human AF9; P42568; AlphaScreen, biotin-AF4 peptide binding to FLAG-AF9; inhibition, % at 10 µM; hit rate 0.47% among 350,000;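 active means every replicate reaching a set inhibition limit, whatever the replicate mean, cut at about 25% in these data; inconclusive means mean inhibition reaches that limit but some replicates miss it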;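 further: 0% = plate neutral control median and 100% = total signal loss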
Target sequence (P42568 whole entry, looked up): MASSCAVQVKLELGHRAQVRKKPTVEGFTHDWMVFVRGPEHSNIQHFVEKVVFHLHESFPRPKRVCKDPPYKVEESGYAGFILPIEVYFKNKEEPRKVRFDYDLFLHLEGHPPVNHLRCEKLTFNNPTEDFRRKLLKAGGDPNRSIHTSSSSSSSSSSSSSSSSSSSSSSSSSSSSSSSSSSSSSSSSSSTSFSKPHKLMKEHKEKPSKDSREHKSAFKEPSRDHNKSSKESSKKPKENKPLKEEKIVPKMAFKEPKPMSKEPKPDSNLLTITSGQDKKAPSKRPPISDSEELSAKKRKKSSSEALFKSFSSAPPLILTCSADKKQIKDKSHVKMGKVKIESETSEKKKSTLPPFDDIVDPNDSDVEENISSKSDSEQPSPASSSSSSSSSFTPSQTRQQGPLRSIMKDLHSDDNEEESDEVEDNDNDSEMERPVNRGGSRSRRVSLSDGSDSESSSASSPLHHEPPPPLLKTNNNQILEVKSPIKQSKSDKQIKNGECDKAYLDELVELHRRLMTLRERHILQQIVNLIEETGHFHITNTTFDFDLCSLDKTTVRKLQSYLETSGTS
RAD52 inh: blocks human RAD52 DNA annealing. recombinant RAD52 DNA annealing, FRET fluorescence. inhibition, % at 18.7 µM. hit rate 0.46% among 360,000. AID 651710. P43351;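 active means every replicate showing at least 50% inhibition; inconclusive means mean inhibition at least 50% but not in every replicate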
RAD54 inh: RAD54 (human) branch migration inhibition. RAD54 Holliday junction branch migration, FAM/BHQ fluorescence. inhibition, % at 10.4 µM. hit rate 0.14% among 360,000. AID 602329;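 active means mean normalized replicate activity at least 40 and at least half of replicates scoring 40 or more; inconclusive means only one of the two criteria met; inactive means mean below 40 and under half of replicates reaching 40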;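 further: 0% = median of neutral control wells and 100% = median of positive control wells; inhibitors cause a drop in the FAM fluorescence signal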
DENV2 CPE rescue: protects cells from dengue virus 2 cytopathic effect. AID 651640. DENV2-infected cells, cytopathic effect rescue, plate reader. CPE inhibition, % at 9.99 µM. hit rate 1.7% among 350,000; in the data active means CPE inhibition above about 20%, passing the limit was not always enough; inconclusive means no clear call, values can overlap the other calls; tested in BHK-21 cells;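 further: 0% = median of neutral control wells and 100% = median of positive control wells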
dFosB act-2: activators of mouse delta FosB homodimer DNA binding. shares compounds with dFosB act-1. purified delta FosB, TAMRA-CDK5 oligo fluorescence polarization; normalised: neutral wells 0, positive control 100. activation, % at 24.9 µM. 2,400 tested, under 10 active. AID 588690;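 active means highest replicate activation at or above 34% and every replicate reaching that threshold; inconclusive means meets only one of the two criteria; inactive means meets neither criterion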;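 further: higher polarization means more probe DNA bound by delta FosB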
Numbers without * were called inactive; ? = inconclusive; . = no result given.

SMILES	dFosB act-1	INS-1E GSIS act	MLL AF4-AF9 inh	RAD52 inh	RAD54 inh	DENV2 CPE rescue	dFosB act-2
CCOC(=O)c1cccc(NC(=O)Cn2c(CC(=O)NC)nc3ccccc32)c1	41*	-9	.	.	5	.	1
COc1ccc(S(=O)(=O)N(C)C[C@@H]2Oc3ccc(NC(=O)C4CCCCC4)cc3CC(=O)N([C@@H](C)CO)C[C@H]2C)cc1	.	-28	4	-19	0	-7	.
C[C@@H]1CN([C@@H](C)CO)C(=O)c2cc(NC(=O)C3CC3)ccc2O[C@@H]1CN(C)S(C)(=O)=O	.	2	.	.	.	.	.
O=C(C[C@H]1CC[C@@H](NC(=O)c2ccc(F)cc2)[C@@H](CO)O1)NCCc1ccncc1	.	8	0	2	4	0	.
O=C(Nc1ccc(F)c(Cl)c1)Nc1ccc(Cl)cn1	39*	20	.	.	.	.	2
C[C@H](CO)N1C[C@H](C)[C@@H](CN(C)C(=O)N[C@H](C)c2ccccc2)OCc2ccccc2-c2c(n(C)c3ccccc23)C1=O	.	-17	4	18	7	-2	.
CC(C)[C@@H]1CC=CC[C@@H](C)Oc2ccccc2C(=O)N(C)[C@H](C)C(=O)N1 (mixture of isomers)	.	-36	.	.	.	.	.
O=C(Cc1ccncc1)NCC[C@@H]1CC[C@H](NC(=O)Nc2cccc(F)c2)[C@@H](CO)O1	.	3	0	-50	-7	3	.
Nc1nc(N)c2cc(Sc3ccc4ccccc4c3)ccc2n1	.	.	0	-3	9	-17	.
CSc1cccc(NC(=O)NCc2cccc(CNC(=O)Nc3cccc(SC)c3)c2)c1	25*	4	0	-1	.	-8	5
COc1cc2c(C(=O)N3CCN(C)CC3)c(C)n(-c3ccccc3)c2cc1Br	1	.	.	.	4	.	.
O=C(CSc1nc(C2CC2)nc2ccccc12)Nc1ccccc1	36*	7	0	-1	9	-1	-2
O=C(c1ccc(Cl)cc1)c1cnc(Nc2ccccc2Cl)s1	53*	.	.	.	-4	.	6
C[C@H](CO)N1C[C@H](C)[C@@H](CN(C)Cc2ccncc2)Oc2c(NC(=O)NC3CCCCC3)cccc2C1=O	.	10	.	.	.	.	.
COC(=O)C[C@@H]1CC[C@@H]2[C@@H](COc3ccc(NS(=O)(=O)c4ccccc4F)cc3C(=O)N2C)O1	.	-8	.	.	-2	1	.
O=C(Cn1nc(-c2ccccc2)ccc1=O)Nc1ccc(-n2cnnn2)cc1	58*	8	-1	-13	1	1	2
Cc1ccc(C(=O)OCC(=O)Nc2cccc(Cl)c2C)c(O)c1	20*	4	-5	-5	1	18	0
c1ccc(C2=NOC(c3nnc(-c4ccccc4)o3)C2)cc1 (stereo not drawn)	2	11	-5	-16	-5	20	.
CC1CC(C)CN(C(=O)Cn2c(SCC(=O)N3CCc4ccccc4C3)nc3ccccc32)C1 (stereo not drawn)	24*	.	.	.	-1	.	6
Cc1cc(C)cc(C(=O)Nc2ccc(NC(=O)c3cccs3)cc2)c1	25*	-3	0	-10	-10	-7	4
CO[C@@H]1CC[C@@H]2CCN(C)C(=O)C[C@H](c3ccccc3)CN(C)C(=O)c3cccc(C#N)c3OC[C@@H]1O2	.	4	3	-3	-6	1	.
C[C@H](CO)N1C[C@H](C)[C@H](CN(C)C(=O)Nc2ccc3c(c2)OCO3)Oc2c(NS(=O)(=O)c3ccccc3)cccc2C1=O	.	.	1	6	0	-5	.
COC(=O)c1cc(OC)c(OC)cc1NC(=O)c1cc(OC)cc(OC)c1	23*	18	-1	-10	.	.	-4
COc1ccc(C(=O)Nc2nnc(S(=O)(=O)Cc3ccccc3)s2)cc1	23*	17	-2	-6	.	16	7
O=C1CC(C(=O)Nc2ccc(Cl)cc2)S/C(=N\N=C\c2ccco2)N1 (stereo not drawn)	45*	3	-19	-12	-12	19	0
C/C=C/Cn1c(SC)nc2c1c(=O)[nH]c(=O)n2C	9	.	0	.	1	.	.
Nc1[nH]c(C(=O)c2ccccc2)c(-c2ccc(Cl)cc2Cl)c1C(=O)c1ccc(Cl)cc1	.	-28	-1	-12	.	11	.
